Assay in all cases: NCI-60 one-dose screen, 48 h (100 = growth as untreated, 0 = no growth, -100 = all killed)
Holding throughout (settings): 10 µM unless noted

The test system of assay [1] is HCT-15 colon.
Assay [2] relates to HT29 colon.
The test system of assay [3] is SNB-75 CNS.
The test system of assay [4] is SNB-19 CNS.
For assay [5], the system named is U251 CNS.
Assay [6] has as its system PC-3 prostate.
Assay [7] concerns SK-MEL-5 melanoma.
In assay [8] the test system is UACC-62 melanoma.
Assay [9] relates to LOX IMVI melanoma.
Assay [10] has as its system SK-MEL-28 melanoma.

This is part of a sample that, as a whole, favours compounds with a hit. Of some 83,000 tested, about 20% had one in any assay.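 Each cell line was grown in a 96-well plate and treated with one concentration of compound for 48 hours. Values below 10 were considered active.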 A number with no mark means an inactive call. Calls of active or inactive are those of the source.

In the case of `Cc1cc(NCc2cc(Nc3ccnc4cc(Cl)ccc34)ccc2F)nc(N2CCOCC2)n1`, the growth in assay [1] is 12.4%; in [2], 8.57% (active); in assay [3], -22.2% (active); in assay [4], 56.1%; in assay [5], -48% (active); in assay [6], 37.5%. The growth in assay [7] was 28.4%; in assay [8] it was 4.01% (active); in assay [9], -78.4% (active); in [10], 5.36% (active).

Turning to `O=c1c2cc(F)ccc2sc2c(NCCN3CCCCC3)nc3ccccc3c12`, the growth in assay [1] was 13.7%; in [2], 10.7%; in assay [3] it was 37.3%; in assay [4], 66.6%; in assay [5], 40.1%; in assay [6] it was 53.1%. In addition, the growth was 70.1% in assay [7], 36.7% in assay [8], -62.8% (active) in assay [9] and -14.9% (active) in [10].

Take `CC(=O)[C@@H]1CC[C@]2(COS(=O)(=O)c3ccc(C)cc3)CC[C@]3(C)[C@H](CC[C@@H]4[C@@]5(C)CCCNC(C)(C)[C@@H]5CC[C@]43C)[C@@H]12`: the growth in [1] is 32%; in assay [2] it was 2.18% (active); in assay [3] it was 83.2%; in assay [4], 91.7%; in [5], 61.8%; in assay [6] it was 56.8%. The growth in assay [7] is 76.2%; in assay [8], 58.9%; in [9] it was 14%; in assay [10] it was 85.6%.

On to `COc1cc(C2NC(=O)c3ccccc3N2)ccc1OCCCCCOc1c(OC)cc(C2=NOC(c3cc(OC)c(OC)c(OC)c3)C2)cc1OC` (stereo not given), for which the growth was 73% in assay [1]; 94.2% in [2]; 101% in assay [3]; 80.2% in assay [4]; 84.2% in assay [5]; 36.8% in [6]. In addition, the growth was -2.4% (active) in [7], 53.3% in assay [8], 61% in [9] and 69.4% in assay [10].

`O=C(/C=C/c1c(Cl)nc2sccn12)c1ccc(F)c(F)c1`: the growth is 90.4% in assay [1]; 87% in [2]; 60.4% in [3]; 87.9% in assay [4]; 90.7% in assay [5]; 78.8% in assay [6]. For the same compound, the growth in assay [7] is 66.4%; in assay [8], 68.7%; in assay [9], 92%; in assay [10] it was 96%.

In the case of `O=c1ccn2nc3ccccc3c2[nH]1`, the growth was 91.7% in [1]; 96.1% in [2]; 85.2% in assay [3]; 95.5% in assay [4]; 96.4% in assay [5]; 88% in assay [6]. In addition, the growth in [7] is 96%; in [8], 92.5%; in assay [9] it was 96.3%; in assay [10], 182%.

`CNC(=O)c1cc(Oc2cccc3nc(Nc4ccc(F)c(Cl)c4)ccc23)ccn1`: the growth in assay [1] was 16.5%; in [2] it was 81.4%; in [3], 87.6%; in [4] it was 43.6%; in assay [5] it was 26.7%; in [6], 30.8%. In addition, the growth in assay [7] is 12.3%; in assay [8], 25.3%; in assay [9] it was 27%; in assay [10], 65.7%.

With `Cc1cc(=O)[nH]c(N=Nc2c(O)[nH]c3ccccc23)n1`, the growth in assay [1] was 109%; in assay [2], 106%; in [3], 105%; in assay [4], 103%; in assay [5], 103%; in assay [6], 97.9%. The growth in assay [7] is 103%; in [8], 106%; in [9] it was 99.8%; in assay [10], 111%.

As for `CN(C)c1ccc(/C=C/C(=O)c2cccc(Nc3nc(Nc4ccccc4)nc(Nc4ccccc4)n3)c2)cc1`, the growth in [1] is 80.5%; in assay [2], 53.8%; in assay [3], 5.3% (active); in [4], 99.1%; in [5], 91.5%; in [6] it was 81.7%. The growth in [7] was 69.5%; in assay [8], 91.2%; in assay [9] it was 88.7%; in [10], 75%.

In the case of `COc1ccc(-c2cc(-c3ccc(Nc4nc(Nc5ccc(Cl)cc5)nc(Nc5ccc(Cl)cc5)n4)cc3)nc(N)c2C#N)cc1`, the growth is 10.6% in [1]; 2.33% (active) in [2]; -74.1% (active) in assay [3]; 105% in [4]; 10.9% in [5]; 4.49% (active) in assay [6]. Besides, the growth is -67.5% (active) in assay [7], 42.4% in assay [8], -75.1% (active) in assay [9] and -47.5% (active) in assay [10].

For `COc1cc(-c2nn(-c3ccccc3)cc2-c2ccnc(NCCNS(=O)(=O)c3ccc(Cl)cc3)n2)ccc1Cl`, the growth is 30.3% in [1]; 11.3% in assay [2]; 49.1% in assay [3]; 49.9% in assay [4]; 28.4% in assay [5]; 18.3% in [6]. Besides, the growth is 32.6% in assay [7], 41% in [8], 32.3% in assay [9] and 49.2% in assay [10].

As to `O=C(N/N=C/C=C/c1ccc([N+](=O)[O-])o1)c1cc2ccccc2cc1O`, the growth in assay [1] was -12.3% (active); in assay [2] it was -11.7% (active); in assay [3], 43.4%; in [4], -34.4% (active); in assay [5], -16% (active); in [6], 4.52% (active). Further, the growth in assay [7] is -100% (active); in [8], -64.3% (active); in [9], -79.5% (active); in [10], -66.5% (active).

For the compound `Cc1cc(NCCCCNc2ccnc3cc(Cl)ccc23)nc(Nc2ccc(C(=O)N3CCCC3)cc2)n1`, the growth in [1] was 7.18% (active); in assay [2] it was -2.28% (active); in [3] it was -9.47% (active); in [4] it was 30.5%; in [5], -7.46% (active); in assay [6], 35.6%. In addition, the growth in [7] is -100% (active); in [8], -33.6% (active); in assay [9], -90.9% (active); in [10] it was -72.8% (active).

These data come from PubChem BioAssay (NCI).
